In PubChem BioAssay AID2551 (National Center for Advancing Translational Sciences (NCATS), 2010):
The whole screen tested about 310,000 compounds, of which about 17,000 (5.5%) were called active. Another 11% or so got no clear call; they are omitted. The sample as a whole holds a higher share of actives than the screen did. A number with no mark means an inactive call. The call rests on the fitted dose curve; in most records, active means well fitted inhibition curve with a large enough effect; inconclusive means small, poorly fitted or top-dose-only effect, or effect the other way; inactive means no such curve, though single readings can be large or run the other way.

The compounds below were run against Nuclear receptor ROR-gamma (Mus musculus) (UniProt P51450) (assay: qHTS for inhibitors of ROR gamma transcriptional activity). Details: Drosophila S2 Gal4-RORgamma UAS-luciferase reporter, 20 h; series mostly up to 53.6 µM; activity change, negative = inhibition: at the top concentration.
Summary of the method: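 Using a luciferase readout, inhibitors were identified by reduced reporter activity in Drosophila cells coexpressing a copper-inducible Gal4–ROR gamma fusion and UAS-driven Photinus luciferase, incubated 20 hr after 700 uM copper sulfate.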
Further: nearly all actives have a fitted effect of over 60% in size.
On the % scale 0 is the no-effect control and ±100 the full control effect; potency means the concentration at half of the fitted maximal effect.

Sequence of Nuclear receptor ROR-gamma (Mus musculus) (P51450 whole entry, looked up, the tested form may be a part): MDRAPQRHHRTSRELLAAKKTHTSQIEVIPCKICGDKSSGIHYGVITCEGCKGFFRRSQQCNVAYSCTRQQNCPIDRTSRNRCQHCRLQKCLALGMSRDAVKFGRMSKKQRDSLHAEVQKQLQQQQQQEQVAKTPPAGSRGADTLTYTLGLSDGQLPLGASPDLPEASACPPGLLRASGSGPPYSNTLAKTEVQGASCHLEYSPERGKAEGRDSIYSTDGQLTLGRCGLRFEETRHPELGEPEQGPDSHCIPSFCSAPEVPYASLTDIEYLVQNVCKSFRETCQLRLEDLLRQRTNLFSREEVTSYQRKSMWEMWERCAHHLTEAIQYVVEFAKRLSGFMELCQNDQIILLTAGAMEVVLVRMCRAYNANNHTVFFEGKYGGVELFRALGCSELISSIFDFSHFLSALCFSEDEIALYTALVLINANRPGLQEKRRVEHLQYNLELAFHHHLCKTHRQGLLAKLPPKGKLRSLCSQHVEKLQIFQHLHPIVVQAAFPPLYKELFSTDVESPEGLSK

Row | Structure (SMILES) | activity change, negative = inhibition | Potency
1 | Cc1cc(NC(=O)Nc2ccc(Cl)cc2)n(-c2ccccc2)n1 | -13.5% | –
2 | CC(C)CC(=O)NC(=S)Nc1cc(C(=O)O)ccc1Cl | 7.72% | –
3 | CCCCn1c(=S)[nH]c2ccccc2c1=O | – | 2.82 µM (active)
4 | COc1cc(OC)c(C(=O)NC2CCCCCC2)cc1OC | 3.98% | –
5 | Nc1ccccc1N | -35.5% | –
6 | O=C(NCc1ccccn1)C1CCN(S(=O)(=O)c2ccc(Br)cc2)CC1 | -18.1% | –
7 | CC1=C(C(=O)OC2CCCCC2)C(c2ccccc2F)NC(=O)N1 (stereo not given) | 12.3% | –
8 | COc1ccc(N2CC(C(=O)N[C@@H](C)C(=O)N3CCCCC3)CC2=O)cc1 (stereo not given in full) | -8.28% | –
9 | CCC1CCCCN1C(=O)CSc1nc2c(c(=O)n1C)SC(C)C2 (stereo not given) | 15.6% | –
10 | CCOc1ccc(NC(=O)C(C)N2C(=O)c3ccccc3C2=O)cc1 (stereo not given) | -2.48% | –
11 | CCC(=O)Nc1nc2ccccc2n1Cc1ccccc1C | – | 2 µM (active)
12 | CCCCNC(=O)c1c[nH]c2ccc(S(=O)(=O)Nc3ccc(OCC)cc3)cc2c1=O | – | 7.94 µM (active)
13 | COc1ccccc1S(=O)(=O)c1c(C)cc(C)[nH]c1=O | -1.83% | –
14 | CCOc1ccccc1OCCCNCc1ccccc1 | -1.61% | –
15 | O=C(N=C1SC2CS(=O)(=O)CC2N1c1cc(Cl)ccc1Cl)C1CC1 (stereo not given) | 0.391% | –
16 | NC(=O)c1c(NC(=O)c2ccccc2)sc2c1CCCC2 | -16.4% | –
17 | Cc1ccc(S(=O)(=O)c2nc(-c3cccs3)oc2NCc2cccnc2)cc1 | 7.35% | –
18 | O=C(N/N=C/c1ccc2c(c1)OCO2)C(=O)N1CCCC1 | -1.04% | –
19 | O=C(Nc1cccc(C(F)(F)F)c1)c1cnccn1 | 27.2% | –
20 | Cc1ccc(/C=N/NC(=S)Nc2cccc(S(=O)(=O)N(C)C)c2)o1 | – | 1.26 µM (active)
21 | COc1ccc2oc(=O)cc(-c3cc4ccccc4o3)c2c1 | -21.6% | –
22 | Cc1cccc(NC(=O)Nc2nnc(-c3ccccc3)o2)c1 | -2.44% | –
23 | COc1cccc(N2C(=O)CN(Cc3ccccc3)C2=S)c1 | -4.86% | –
24 | Cc1cc(Cl)c(S(=O)(=O)NCc2cccnc2)cc1OCC(N)=O | 8.15% | –
25 | C/C(=N\NC(=O)c1cccnc1)c1ccc(-c2ccccc2)cc1 | -0.938% | –
26 | O=C(Nc1nc(-c2ccc(-c3ccccc3)cc2)cs1)c1cnccn1 | – | 1.12 µM (active)
27 | CC(C)(C)c1ccc(/C=C/C(=O)NCCCn2ccnc2)cc1 | 9.01% | –
28 | COc1ccccc1CNC(=O)c1ccc(CS(=O)(=O)c2ccccc2)o1 | 28.3% | –
29 | O=C(Nc1nnc(C2CC2)s1)c1cc(Cl)sc1Cl | – | 11.2 µM (active)
30 | CCOC(=O)COc1cc(O)c2c(=O)cc(-c3ccccc3)oc2c1 | -12% | –
